From PubChem
The list is not random: actives were taken first. Their share in the collection is about 0.54%.
LDHA block: LDHA (human) enzyme inhibition; purified LDHA, NADH/diaphorase-resazurin fluorescence; hits give low values; AID 1347041; activity change, % (values are at about 110 or 230 µM); 480,000 tested, 0.15% active; in the data active = activity change below about -30%; inconclusive = mostly about -25% to -30%;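 note: plate controls were DMSO wells for no effect and wells without enzyme for full effect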
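LDH5 2 nM; NADH 0.06 mM, pyruvate 0.2 mM; 200 mM Tris pH 7.4, EDTA, Tween-20; 5 min RT. Detection: diaphorase 0.133 mg/mL + resazurin 37 µM, fluorescence ex540/em590 at 0 and 20 min; normalized to enzyme-free and DMSO wells.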
CXXC DNA block: inhibitors of human MLL CXXC domain-DNA interaction. MLL-CXXC / FITC-HOXA9 DNA fluorescence polarization. Potency, µM (titrated, usually from 115 µM), for the others: top-dose activity change, negative = inhibition, most hits filed as inhibitors. 290,000 tested, 0.037% active. AID 2662; active = well fitted inhibition curve with a large enough effect in the polarisation, with a control signal flat, not every such curve was filed as active; inconclusive = small, poorly fitted or top-dose-only effect, or effect the other way, or a change in a side signal; inactive = no such curve, though single readings can be large or run the other way; the % refers to the polarisation; note: potency is the fitted concentration of half-maximal effect
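Fluorescence polarization: 7 uM MLL-CXXC (stock) preincubated 5 min with compounds, then 50 nM fluorescein-HOX-A9 DNA (stock) added; 30 min ambient. Buffer 50 mM Tris-HCl pH 7.5, 50 mM NaCl, 1 mM DTT, 0.05% BSA.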
Menin MLL FP TR: inhibitors of human menin-MLL interaction, mutant MLL peptide; O00255; Menin + Texas Red MLL mutant peptide, fluorescence polarization; Potency, µM (top dose mostly 61.6 µM), for the others: at the top dose FP activity change, negative = inhibition, hits mostly inhibitors; 270,000 tested, 0.23% active; active = well fitted inhibition curve with a large enough effect in the polarisation, with a control signal flat, not every such curve was filed as active; inconclusive = small, poorly fitted or top-dose-only effect, or effect the other way, or a change in a side signal; inactive = no such curve, though single readings can be large or run the other way; the % refers to the polarisation; note: potency is the fitted concentration of half-maximal effect; % of control where 0% means no effect
Target sequence (O00255 whole entry, looked up): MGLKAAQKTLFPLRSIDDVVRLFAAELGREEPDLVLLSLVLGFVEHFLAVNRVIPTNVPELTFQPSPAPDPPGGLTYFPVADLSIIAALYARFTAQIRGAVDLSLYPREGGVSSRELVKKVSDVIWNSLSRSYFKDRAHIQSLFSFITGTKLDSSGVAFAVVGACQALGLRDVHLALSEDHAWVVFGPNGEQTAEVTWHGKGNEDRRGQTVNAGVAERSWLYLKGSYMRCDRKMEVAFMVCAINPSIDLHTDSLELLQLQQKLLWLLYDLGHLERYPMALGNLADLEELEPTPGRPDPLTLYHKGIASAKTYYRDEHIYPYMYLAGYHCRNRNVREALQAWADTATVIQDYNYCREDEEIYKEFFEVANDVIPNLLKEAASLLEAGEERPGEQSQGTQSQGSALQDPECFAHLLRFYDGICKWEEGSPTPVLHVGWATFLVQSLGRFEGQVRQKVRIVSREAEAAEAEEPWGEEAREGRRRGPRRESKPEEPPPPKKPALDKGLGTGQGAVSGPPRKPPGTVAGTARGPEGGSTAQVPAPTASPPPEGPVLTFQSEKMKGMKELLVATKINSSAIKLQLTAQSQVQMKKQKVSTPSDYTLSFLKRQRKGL
Menin-MLL FL inh: displaces fluorescein MLL peptide from human menin | AID 1766 | FP activity change, % at 61.4 µM | Fluorescence polarization, fluorescein-MLL peptide displacement from menin | 290,000 tested, under 10 active; active = well fitted curve in the direction sought with a large enough effect in the polarisation, not every such curve was filed as active; inconclusive = small, poorly fitted or top-dose-only effect, or effect the other way, or a change in a side signal; inactive = no such curve, though single readings can be large or run the other way; the % refers to the polarisation; note: % of control where 0% means no effect
mIDH1 inhibitor: human IDH1 R132H inhibition. IDH1-R132H enzyme, NADPH consumption, diaphorase/resazurin fluorescence. Potency, µM (series often up to 76.6 µM), inactives show at the highest dose activity change, negative = inhibition, hits mostly inhibitors. 390,000 tested, 0.093% active. AID 602179; active = well fitted inhibition curve with a large enough effect; inconclusive = small, poorly fitted or top-dose-only effect; inactive = no such curve, though single readings can be large or run the other way; note: potency is the fitted concentration of half-maximal effect; % is set by controls: 0 for no effect and ±100 for the full control effect; nearly all actives have a fitted effect of over 65% in size
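IDH1-R132H (0.5 ug/mL dispensed) in pH 7.5 Tris buffer was preincubated 30 min with compound, then given a substrate mix of 0.016 mM NADPH and 2 mM alpha-KG for 80 min at room temperature; remaining NADPH was read by diaphorase/resazurin fluorescence.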
Akt phos inh: Akt phosphorylation inhibition; 360,000 tested, 0.32% active; activity change, % for hits at 50 µM; Neuro2A IGF-stimulated pAkt S473 HTRF, 20 min; hits give low values; in the data active = activity change below about -80%; inconclusive = mostly about -51% to -80%; note: % is set by controls: 0 for no effect and ±100 for the full control effect
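Single-point screen (50 µM final compound) in Neuro2A cells stimulated 20 min with 6 nM IGF at 37 deg C. After lysis, Ser473-phosphorylated Akt read by HTRF (ex 330 nm, em 615/665 nm) as the 665/615 ratio.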
Numbers without * were called inactive; i = inactive; u = inconclusive; x = no result shown; ! = not active in a repeat; [ ] = another dose, or the depositor's remark.

SMILES	LDHA block	CXXC DNA block	Menin MLL FP TR	Menin-MLL FL inh	mIDH1 inhibitor	Akt phos inh
COc1cc2c(cc1OC)CN(CC(=O)Nc1ccc(C#N)cc1)CC2	1	11%	x	7	-8%	-107%*
COc1cc(NC(=O)c2ccc3c(c2)OCO3)ccc1NC(=O)C(C)C	1	11%	2%	2	6%	-115%*
CCc1cc(OCCN(C)C)ccc1Cl	-35*	5%	-17%	3	2%	i
O=S(=O)(c1ccc(NC(=S)N/N=C/c2ccc(N3CCOCC3)cc2)cc1)N1CCOCC1	-9	16%	u	3	0%	i
NS(=O)(=O)c1ccc(NC(=O)c2c(F)cccc2Cl)cc1	-5	-2%	x	2	-4%	i
CC(C)CCNC(=O)NC(=O)COC(=O)CCCc1c[nH]c2ccccc12	2	x	x	x	x	x
O=C(c1cc(-c2ccncc2)nc2ccc(Br)cc12)N1CCN(c2ccccn2)CC1	0	3%	u	0	0%	-114%*
NS(=O)(=O)c1ccc(N/N=C/c2ccc(Cl)cc2)c([N+](=O)[O-])c1	1	x	x	x	x	x
COc1ccc(-c2cc(=O)c3ccc(F)cc3[nH]2)cc1	x	x	50µM*	-5[94.6 µM]	x	x
Cc1cc(C)nc(SCCCn2c(=O)[nH]c3ccccc32)n1	-13	-3%	-7%	0	2%	-125%*
COc1ccccc1OCc1ccc(C(=O)N2CCN3CCCC3C2)cc1 (configuration not stated)	-4	-12%	u	8	3%	-105%*
CCCn1c(CN(C)Cc2ccccc2)nc2c1c(=O)n(C)c(=O)n2C	-2	-1%	0%	-2	9%	i
COc1cc2c(cc1OC)CN(C(=O)/C=C/c1ccc(F)cc1)CC2	5	14%	u	-10	-1%	i
COc1ccc(/C=C2/SC(=S)N(CCC(=O)O)C2=O)cc1	-14	-29%	14%	5	-4%	i
CC(C)(C)c1ccc(OCC(O)CN2CCN(C(=O)c3ccccc3)CC2)cc1 (configuration not stated)	-20	-13%	u	0	-4%	i
CCCn1c(=O)[nH]c2ccccc21	-2	-9%	1%	2	-1%	x
O=C(NC(Cc1ccccc1)C(=O)N1CCN(c2ncccn2)CC1)c1ccco1 (configuration not stated)	6	x	x	x	x	x
O=C(N/N=C/c1cccs1)c1ccc(Cl)cc1Cl	-8	x	x	x	x	x
COc1cc(C=O)cc(Cl)c1OCc1cccc(C(=O)O)c1	-22	x	x	x	x	x
CCCC1C2CN(C(C)=O)CC=C2C(C#N)=C(N)C1(C#N)C#N (configuration not stated)	4	-8%	-14%	u	-8%	i
CSc1nc(-c2ccc(Cl)cc2)nn1S(=O)(=O)c1ccc(Cl)cc1	-8	0%	10%	1	12%	i
O=C(CSc1nnc2c3ccccc3c3ccccc3c2n1)Nc1ccccc1	x	5%	13µM*	2	x	x
CC/C(=N\n1nnnc1Nc1ccccc1)c1ccccc1	-2	-7%	-10%	-2	1%	-113%*
CC(C(=O)Nc1ccc2c(c1)OCO2)N(C)CC(=O)Nc1ccccc1Cl (configuration not stated)	-3	x	x	x	-8%	i
CCOc1ccc2[nH]cc(S(=O)(=O)c3ccc(Cl)cc3)c(=O)c2c1	-44*	-2%	6%	4	-18%	i
SMILES	LDHA block	CXXC DNA block	Menin MLL FP TR	Menin-MLL FL inh	mIDH1 inhibitor	Akt phos inh
CCC(=O)Nc1cccc(-c2cn3ccsc3n2)c1	-1	1%	x	4	-2%	-105%*
COCCn1c(SCC(=O)c2ccc(F)cc2)nnc1-c1ccc(Cl)cc1	-5	x	x	x	x	x
CCCNS(=O)(=O)c1ccc(OCC(=O)NCc2ccc3c(c2)OCO3)cc1	4	0%	-18%	2	6%	-102%*
Cc1ccc(OCCn2cc(C#N)c3ccccc32)cc1	-4	4%	17%	2	7%	-106%*
O=C(CSc1ccc2c(c1)OCCO2)NCCN1C(=O)CSC1=O	-3	1%	-1%	4	4%	-109%*
CN1CCN(c2nc3c(c(=O)n(C)c(=O)n3C)n2CC(=O)C23CC4CC(CC(C4)C2)C3)CC1	-7	-15%	-9%	-1	2%	-82%*
COc1cccc(N2CCN(CC(=O)Nc3nc4c(s3)CC(C)CC4)CC2)c1 (configuration not stated)	6	-3%	0%	6	-2%	-89%*
CCN(CC)C(=O)CN(C1CCCCC1)S(=O)(=O)c1ccc(Br)cc1	-37*	x	x	x	x	x
CC(C)Nc1nc(C(=O)Nc2ccc(Cn3cncn3)cc2)cs1	26	x	x	x	x	x
Cc1nn(C)c(C)c1CNCc1cccnc1N1CCOCC1	-38*	x	x	x	x	x
COC(=O)c1cc(-c2cccc(Cl)c2)nc2onc(C)c12	2	x	x	x	x	x
O=c1oc2c3c4c(cc2c(C(F)(F)F)c1CCN1CCOCC1)CCCN4CCC3	-15	u	u	u	2%	-109%*
CCOc1ccc2nc(S(=O)(=O)NC(=O)C3(C)CCN3C(=O)c3c(C)noc3C)sc2c1 (configuration not stated)	-15	x	x	x	x	i
CC(C)(C)c1ccc(-c2cc(C(=O)O)c3cc(Br)ccc3n2)cc1	3	x	x	x	x	x
CCOc1cc(S(=O)(=O)NCc2ccc(OC)cc2)c(OCC)cc1-n1cnnn1	-3	-1%	-2%	3	5%	-92%*
CCOc1ccccc1N(CC(=O)Nc1ccc(S(=O)(=O)N2CCOCC2)cc1)S(=O)(=O)c1ccccc1	-13	3%	-19%	5	1%	-127%*
CN(C)c1cccc(N=C2C=C(N3CCOCC3)CC(C)(C)C2)c1	-31*	2%	0%	5	9%	i
CCOC(=O)N1CCC(n2c(SCC(=O)Nc3nccs3)nc3ccsc3c2=O)CC1	-9	13%	24%	3	0%	-81%*
CN1C(=CC=C2C=C(I)C(=O)C(I)=C2)C(C)(C)c2ccccc21	-4	77%	x	u	46µM*	i
C=CCn1c(NCCCOC)nc2c1c(=O)[nH]c(=O)n2C	-35*	x	x	x	x	x
COc1cccc(C2C(C(=O)c3ccco3)=C(O)C(=O)N2CCN(C)C)c1OC (configuration not stated)	-3	18%	0%	7	11%	i
CSc1nc(-c2ccc(Cl)cc2)nn1S(=O)(=O)c1ccccc1	0	-3%	-7%	2	5%	-115%*
Cc1cc(C)nc(N(C#N)CCOc2ccccc2)n1	-8	1%	-9%	1	-2%	i
O=C(Nc1nncs1)C1c2ccccc2Oc2ccccc21	-10	0%	1%	2	0%	-102%*
Oc1ccc2ccccc2c1-c1sc(Nc2ccccc2)n[n+]1-c1ccc(F)cc1	-8	u	16µM*	u	2%	i
Cc1cc(NCCCn2ccnc2)n2nc(C)c(-c3ccccc3)c2n1	-13	6%	-1%	2	0%	i
Cc1ccc(CS(=O)Cc2c(F)cccc2Cl)cc1 (configuration not stated)	3	x	x	x	x	x
